We go through 19 molecules from PubChem BioAssay (Tox21).

The nature of assay [1]: A CellTox Green Cytotoxicity Assay to monitor cytotoxicity in HepG2 cells - 8 hour (AID 1224890). Further: nearly all actives have a fitted effect of over 45% in size. The essentials:
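Continuous culture of HepG2 cells with a membrane-impermeant DNA dye; rising fluorescence marks dead cells. Compound exposure lasted up to 40 h at 37 C, with reads every 8 h from 0 h.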

A short description of assay [2]: qHTS assay to identify small molecule antagonists of the estrogen receptor alpha (ER-alpha) signaling pathway using the BG1 cell line in the presence of 0.1 nM 17-beta-estradiol - cell viability counter screen (AID 1259241). Further: nearly all actives have a fitted effect of over 40% in size. The essentials: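 Cells were plated and left 24 hr, compounds in DMSO were pinned in, 17beta-estradiol was added to 0.1 nM final, and after 22 hr CellTiter-Fluor reagent was added for 30 min before fluorescence was read.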
In general terms: In qHTS, concentration-response curves come from the screen itself.

The nature of assay [3]: qHTS assay to identify small molecule antagonists of the androgen receptor (AR) signaling pathway using the MDA cell line in the presence of 0.5 nM R1881 - cell viability counter screen (AID 1259242). Further: nearly all actives have a fitted effect of over 45% in size. Put shortly: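 Fluorescence from CellTiter-Fluor, which reports protease activity of live cells, was read 30 min after reagent addition to MDA-kb2 cells that had been incubated 16 hr with compound and 0.5 nM R1881.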

Assay [4] can be described thus: qHTS assay to identify small molecule phospholipidosis (PLD) inducers (AID 1259344; active means well fitted curve in the direction sought with a large enough effect; an effect the other way counts as inactive or inconclusive). The essentials: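 HepG2 cells on collagen I, attached 4 h at 37 C, were co-treated with compound and LipidTOX Red dye for 24 h at 37 C, then fixed with paraformaldehyde plus Hoechst 33342 and imaged by high-content microscopy for phospholipid accumulation.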
Assay [5] is described as follows: qHTS assay to identify small molecule HDAC inhibitors (AID 1259364). Further: nearly all actives have a fitted effect of over 45% in size. Further: potency means the concentration at half of the fitted maximal effect. The essentials: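 Endogenous HDAC class I/II activity was measured in wild-type HCT-116 cells by HDAC-Glo luminescence after 2 h compound treatment.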
Assay [6] is described as follows: qHTS assay to identify small molecule HDAC inhibitors - cell viability counter screen (AID 1259365). Further: series mostly up to about 92 µM; nearly all actives have a fitted effect of over 50% in size. The essentials:
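Counter screen in wild-type HCT-116 cells: compounds dissolved in DMSO are pin-transferred onto overnight-plated cells and left 2hr at 37C. ATP-based CellTiter-Glo luminescence then measures viable cells.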

A short description of assay [7]: qHTS assay to identify small molecule agonists of the sonic hedgehog signaling (Shh) pathway - cell viability counter screen (AID 1259366). Further: nearly all actives have a fitted effect of over 50% in size. The essentials: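 Cells are plated at 2,000 per well and left 4hr at 37C, 5% CO2 before compound addition. After 23hr of treatment, CellTiter-Fluor reagent is added for 1hr at 37C and fluorescence is measured.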
Assay [8] in a line: qHTS assay to identify small molecule antagonists of the sonic hedgehog signaling (Shh) pathway - cell viability counter screen (AID 1259367). Further: nearly all actives have a fitted effect of over 55% in size. Put shortly: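 NIH/3T3-derived Gli1-Luc reporter cells (2,000 per well) rested 4 hr at 37 C, then received DMSO compounds plus conditioned medium. After 23 hr of treatment, CellTiter-Fluor was added for 1 hr at 37C and fluorescence read.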

The target of assay [9] is Androgen receptor (Homo sapiens) (UniProt P10275). Kind of assay: qHTS assay to identify small molecule antagonists of the androgen receptor (AR) signaling pathway using the MDA cell line in the presence of 0.5 nM R1881 (AID 1259243). Further: nearly all actives have a fitted effect of over 50% in size. Put shortly: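 Inhibition of R1881 (0.5 nM final) induced reporter signal was measured in human MDA-kb2 cells; note the MMTV promoter also responds to GR. Exposure lasted 16 hr at 37C.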
Sequence of Androgen receptor (Homo sapiens) (P10275 whole entry, looked up): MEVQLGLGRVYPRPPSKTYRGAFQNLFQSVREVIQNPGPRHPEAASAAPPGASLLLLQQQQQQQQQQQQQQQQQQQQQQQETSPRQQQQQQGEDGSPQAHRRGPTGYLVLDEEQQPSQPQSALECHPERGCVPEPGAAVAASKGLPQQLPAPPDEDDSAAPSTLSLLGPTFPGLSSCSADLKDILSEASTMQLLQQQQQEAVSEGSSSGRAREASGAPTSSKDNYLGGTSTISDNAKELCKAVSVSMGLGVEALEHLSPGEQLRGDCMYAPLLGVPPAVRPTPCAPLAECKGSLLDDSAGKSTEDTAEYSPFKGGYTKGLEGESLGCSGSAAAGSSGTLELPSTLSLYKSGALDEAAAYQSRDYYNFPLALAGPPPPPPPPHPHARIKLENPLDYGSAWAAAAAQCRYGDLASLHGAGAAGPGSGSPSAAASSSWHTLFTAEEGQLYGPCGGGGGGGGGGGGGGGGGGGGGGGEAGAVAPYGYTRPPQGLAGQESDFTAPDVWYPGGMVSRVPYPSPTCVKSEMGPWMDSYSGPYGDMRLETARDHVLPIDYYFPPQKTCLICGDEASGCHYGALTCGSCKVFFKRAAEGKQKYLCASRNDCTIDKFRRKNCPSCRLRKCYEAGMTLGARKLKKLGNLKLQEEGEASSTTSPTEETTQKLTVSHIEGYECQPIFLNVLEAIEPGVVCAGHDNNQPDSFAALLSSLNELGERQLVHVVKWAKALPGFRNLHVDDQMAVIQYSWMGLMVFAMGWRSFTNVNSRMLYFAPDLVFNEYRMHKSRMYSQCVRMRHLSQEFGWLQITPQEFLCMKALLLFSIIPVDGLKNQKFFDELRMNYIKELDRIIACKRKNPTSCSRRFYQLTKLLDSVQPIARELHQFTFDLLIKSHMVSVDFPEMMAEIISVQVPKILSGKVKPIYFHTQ

The target in assay [10] is Estrogen receptor (Homo sapiens) (UniProt P03372). Kind of assay: qHTS assay to identify small molecule antagonists of the estrogen receptor alpha (ER-alpha) signaling pathway using the BG1 cell line in the presence of 0.1 nM 17-beta-estradiol (AID 1259244). Further: nearly all actives have a fitted effect of over 50% in size. The essentials:
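Quantitative high-throughput screen in VM7Luc4E2 cells: compound plus 0.1 nM E2 (final), 22 h, 37C, 5% CO2; ONE-Glo added, 30 min room temperature, luminescence measured.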

Values without a mark were called inactive. Results filed as inconclusive are left out. Calls of active or inactive are those of the source. Unless noted, the call rests on the fitted dose curve; in most records, active means well fitted curve in the direction sought with a large enough effect in the repeat runs; inconclusive means weak or mixed curves; inactive means no such curve, though single readings can be large; an effect the other way counts as inactive or inconclusive.
On the % scale 0 is the no-effect control and ±100 the full control effect.

Sequence of Estrogen receptor (Homo sapiens) (P03372 whole entry, looked up): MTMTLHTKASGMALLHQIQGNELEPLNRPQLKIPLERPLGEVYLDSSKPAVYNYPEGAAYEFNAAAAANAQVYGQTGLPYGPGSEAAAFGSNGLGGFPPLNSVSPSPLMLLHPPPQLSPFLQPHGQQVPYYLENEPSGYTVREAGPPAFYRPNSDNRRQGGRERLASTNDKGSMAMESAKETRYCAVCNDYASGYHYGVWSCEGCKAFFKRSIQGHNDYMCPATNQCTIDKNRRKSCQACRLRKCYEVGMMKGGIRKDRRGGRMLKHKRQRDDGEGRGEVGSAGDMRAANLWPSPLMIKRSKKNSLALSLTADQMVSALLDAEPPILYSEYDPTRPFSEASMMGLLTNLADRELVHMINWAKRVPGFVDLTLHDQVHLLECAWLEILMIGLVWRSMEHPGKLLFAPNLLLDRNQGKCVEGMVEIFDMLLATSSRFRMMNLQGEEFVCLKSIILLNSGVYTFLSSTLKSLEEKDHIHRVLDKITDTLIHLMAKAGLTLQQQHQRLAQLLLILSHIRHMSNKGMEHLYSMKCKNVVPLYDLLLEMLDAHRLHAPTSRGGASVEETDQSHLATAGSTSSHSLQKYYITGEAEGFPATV

For `CN(C(=O)c1c(O)c2ccccc2n(C)c1=O)c1ccccc1`, the Potency entry in assay [1], in assay [3], in assay [4], in assay [5], in assay [7] and in [8] was “inactive” in each case. Also, the outcome in assay [2] and in assay [6] was inactive.
On to `OC1CCCCC1c1ccccc1` (stereo not drawn), for which the Potency entry in [1], in [9], in assay [5], in assay [7] and in [8] was “inactive” in each case. Moreover, the result in [2], in assay [10] and in assay [6] was inactive.
Turning to `Nc1ccccc1S(=O)(=O)O`, the Potency entry in assay [1], in assay [3], in assay [7] and in assay [8] was “inactive” each time. The result in [2] and in [6] was inactive.
On to `Cc1sccc1Br`, for which the Potency result in assay [1], in assay [5], in [7] and in assay [8] was “inactive” throughout. Besides, the result in assay [2], in assay [10] and in assay [6] was inactive.
For `CC1=CC(C)C(C=O)CC1` (stereo not drawn), the Potency result in [1], in assay [5], in assay [7] and in [8] was “inactive” throughout. The outcome in [2], in [10] and in [6] was inactive.
Regarding `CC1(C)CO[C@@H](CC(=O)O)CN1`, the Potency result in assay [1], in [3], in assay [4], in assay [5] and in assay [8] was “inactive” each time. Also, the outcome in assay [10] and in assay [6] was inactive.
On to `C=C(C)CS(=O)(=O)O`, for which the Potency entry in assay [1], in [3], in assay [9], in assay [5], in assay [7] and in [8] was “inactive” throughout. Also, the outcome in assay [10] and in assay [6] was inactive.
Regarding `ClC(Cl)(Br)Br`, the Potency result in assay [1], in [9], in [5], in assay [7] and in assay [8] was “inactive” each time. For the same molecule, the outcome in [2], in [10] and in assay [6] was inactive.
With `Nc1cc(=O)[nH]c(N)n1`, the Potency entry in assay [1], in assay [3], in assay [5], in [7] and in assay [8] was “inactive” in each case. Further, the outcome in assay [10] and in assay [6] was inactive. Further, the PLD induction in assay [4] was 1.63% [at 7.66 µM].
As for `N=C(N)c1ccc2cc(OC(=O)c3ccc(N=C(N)N)cc3)ccc2c1`, the Potency entry in assay [1], in assay [4], in assay [7] and in [8] was “inactive” in each case. Moreover, the outcome in assay [2], in [10] and in assay [6] was inactive. Also, the Potency in assay [5] is 59.6 nM (active).
As to `COc1ccc2c(c1)CCCC2=O`, the Potency result in assay [1], in assay [5], in assay [7] and in assay [8] was “inactive” in each case. Besides, the result in assay [2], in assay [10] and in [6] was inactive.
Regarding `CN(C)CCCNCCCN(C)C`, the Potency result in assay [1], in [5], in assay [7] and in [8] was “inactive” in each case. Moreover, the outcome in [2], in assay [10] and in assay [6] was inactive.
For `O=C1CCCCCCCCCCCN1`, the Potency entry in assay [1], in [7] and in assay [8] was “inactive” in each case. Also, the outcome in [2], in [10] and in assay [6] was inactive.
With `C=C1CC[C@H]2C[C@@H]1C2(C)C`, the Potency entry in assay [1], in [5], in [7] and in assay [8] was “inactive” throughout. In addition, the result in [2], in assay [10] and in assay [6] was inactive.
For the molecule `Cc1cc2c(cc1S(N)(=O)=O)S(=O)(=O)CCC2`, the Potency result in [1], in assay [4], in [5] and in [8] was “inactive” in each case. Moreover, the result in assay [2], in assay [10] and in assay [6] was inactive.
On to `CC(=O)OC/C=C(\C)CC/C=C(\C)CCC=C(C)C`, for which the Potency entry in assay [1], in [5], in assay [7] and in assay [8] was “inactive” each time. The outcome in assay [2], in assay [10] and in assay [6] was inactive.
For `CCOC(=O)c1c(C)n(C)c2ccc(O)cc12`, the Potency entry in assay [1], in assay [9], in assay [4], in assay [5], in assay [7] and in [8] was “inactive” throughout. The outcome in [2] and in [6] was inactive.
Consider `CC(=O)Nc1ccc(S(N)(=O)=O)cc1`, for which the Potency entry in assay [1], in [9], in assay [5], in assay [7] and in assay [8] was “inactive” each time. Moreover, the outcome in [2], in assay [10] and in assay [6] was inactive.
Turning to `CCOC(=O)CC(C)=O`, the Potency result in [1], in [5], in assay [7] and in [8] was “inactive” in each case. Also, the outcome in [2] and in [6] was inactive.
